# Inconclusive results are not listed. Entries that show only a call come without a potency. Unmarked numbers belong to inactive results. Active and inactive are the calls of the source. Unless noted, the call rests on the fitted dose curve; in most records, active means well fitted curve in the direction sought with a large enough effect; inconclusive means small, poorly fitted or top-dose-only effect, or another doubt; inactive means no such curve, though single readings can be large; an effect the other way counts as inactive or inconclusive.
# Columns and labels:
# [1] = target: Calcium and integrin-binding protein 1 (Homo sapiens) (UniProt Q99828); assay: Primary qHTS for Identification of Calcium Integrin Binding Protein 1 (CIB1) Competitor (AID 1508620);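 further: GST tagged CIB1 binding a fluorescein labelled alphaIIb integrin peptide tracer; top concentration of the series differs between compounds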
# Chain of Calcium and integrin-binding protein 1 (Homo sapiens) (Q99828 whole entry, looked up): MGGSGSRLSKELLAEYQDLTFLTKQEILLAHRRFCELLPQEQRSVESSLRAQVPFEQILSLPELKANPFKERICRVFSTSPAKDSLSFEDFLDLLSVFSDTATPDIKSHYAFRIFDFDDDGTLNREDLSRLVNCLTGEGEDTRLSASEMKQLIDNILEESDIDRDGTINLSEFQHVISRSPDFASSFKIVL
# Procedure, shortened: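 Fluorescence polarization competition: CIB1-GST (1 uM final) preincubated with compound 15 min at room temperature, then FITC-labeled alphaIIb peptide (100 nM final) added for another 15 min. Polarization read at Ex 480/Em 540.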
# [2] = Primary qHTS for small molecule stabilizers of the endoplasmic reticulum resident proteome: Secreted ER Calcium Modulated Protein (SERCaMP) assay (AID 1508630)
# Procedure, shortened: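 The SH-SY5Y reporter protocol was run at 3 concentrations up to 38.3 uM (primary) or 11 concentrations (follow-up): 16 h compound, 100 nM thapsigargin for 4 h, then extracellular luciferase luminescence.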
# [3] = target: Cytochrome P450 2D6 (Homo sapiens) (UniProt P10635); assay: Cytochrome P450 family 2 subfamily D member 6 (CYP2D6) small molecule antagonists: luciferase biochemical (cell-free) qHTS assay (AID 1645840; active means well fitted curve in the direction sought with a large enough effect in the repeat runs; an effect the other way counts as inactive or inconclusive; further: potency means the concentration at half of the fitted maximal effect; nearly all actives have a fitted effect of over 55% in size)
# Chain of Cytochrome P450 2D6 (Homo sapiens) (P10635 whole entry, looked up): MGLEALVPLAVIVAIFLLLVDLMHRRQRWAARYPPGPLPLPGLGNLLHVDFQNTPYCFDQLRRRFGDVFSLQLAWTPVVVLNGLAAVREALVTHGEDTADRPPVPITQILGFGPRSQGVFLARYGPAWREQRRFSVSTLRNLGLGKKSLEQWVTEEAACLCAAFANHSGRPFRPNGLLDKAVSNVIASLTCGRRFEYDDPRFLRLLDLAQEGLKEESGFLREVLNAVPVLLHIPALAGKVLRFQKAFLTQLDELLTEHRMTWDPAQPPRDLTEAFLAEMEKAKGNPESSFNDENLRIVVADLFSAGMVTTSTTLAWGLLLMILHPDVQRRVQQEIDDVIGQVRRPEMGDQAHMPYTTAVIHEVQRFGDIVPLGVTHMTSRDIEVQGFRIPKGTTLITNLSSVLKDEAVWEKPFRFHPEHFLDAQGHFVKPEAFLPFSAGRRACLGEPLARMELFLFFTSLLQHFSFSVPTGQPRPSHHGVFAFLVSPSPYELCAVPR
# Procedure, shortened: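 P450-Glo CYP2D6 system: proluciferin substrate converted by enzyme to luciferin, read by luminescence proportional to activity. Enzyme-substrate mix with compound 10 min at room temperature, then NADPH regeneration 1 h before detection reagent.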
# [4] = target: Cytochrome P450 2C9 (Homo sapiens) (UniProt P11712); assay: Cytochrome P450 family 2 subfamily C member 9 (CYP2C9) small molecule antagonists: luciferase biochemical (cell-free) qHTS assay (AID 1645842; active means well fitted curve in the direction sought with a large enough effect in the repeat runs; an effect the other way counts as inactive or inconclusive; further: series mostly up to about 57 µM; nearly all actives have a fitted effect of over 55% in size)
# Chain of Cytochrome P450 2C9 (Homo sapiens) (P11712 whole entry, looked up): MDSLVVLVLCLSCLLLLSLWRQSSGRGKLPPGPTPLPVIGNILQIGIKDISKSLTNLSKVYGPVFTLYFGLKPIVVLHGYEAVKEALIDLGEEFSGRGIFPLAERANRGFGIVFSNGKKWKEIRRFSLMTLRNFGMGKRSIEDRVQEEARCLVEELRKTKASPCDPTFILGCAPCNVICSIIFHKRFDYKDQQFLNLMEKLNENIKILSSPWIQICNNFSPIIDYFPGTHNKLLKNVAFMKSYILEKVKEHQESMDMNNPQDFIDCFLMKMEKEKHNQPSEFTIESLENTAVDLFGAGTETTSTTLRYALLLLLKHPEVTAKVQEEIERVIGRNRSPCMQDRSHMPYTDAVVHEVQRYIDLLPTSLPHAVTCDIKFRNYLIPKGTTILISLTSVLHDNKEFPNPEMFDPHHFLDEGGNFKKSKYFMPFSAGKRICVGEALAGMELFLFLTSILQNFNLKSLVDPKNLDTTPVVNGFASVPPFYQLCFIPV
# Procedure, shortened: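 P450-Glo CYP2C9 system: proluciferin substrate with enzyme in mix containing 0.4% BSA, 10 min at room temperature, then NADPH regeneration solution added and incubated 1 h at 37C. Detection reagent stopped reaction; luminescence read after 20 min as RLU.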
# [5] = Primary qHTS for inhibitors of nuclear receptor binding SET domain protein 2 (NSD2) in an isogenic RCH-ACV NSD2 p.E1099K mutant (9B) (AID 1645876); further: potency means the concentration at half of the fitted maximal effect; nearly all actives have a fitted effect of over 70% in size
# [6] = Primary qHTS for inhibitors of nuclear receptor binding SET domain protein 2 (NSD2) in an RCH-ACV wild type WT cells (2C) (AID 1645877); further: potency means the concentration at half of the fitted maximal effect; nearly all actives have a fitted effect of over 70% in size
smiles,measurement,setting,value
C/C=C/[C@@H]1C=C[C@@H]2C[C@H](C)CC[C@H]2[C@]1(C)/C(O)=C1/C(=O)[C@@H](CO)N(C)C1=O,Potency,[1],inactive
Cc1ccc(-c2ncc[nH]2)cc1NC(=O)c1ccc(OCc2ccccn2)cc1,Potency,[1],inactive
CCc1c(Cl)c(O)c(Cl)c(O)c1C(=O)O[C@H]1[C@H](O)[C@H](OC)[C@H](OC/C2=C\C=C\C[C@H](O)/C(C)=C\[C@H](CC)[C@@H](O[C@@H]3OC(C)(C)[C@@H](OC(=O)C(C)C)[C@H](O)[C@@H]3O)/C(C)=C/C(C)=C/C[C@@H]([C@@H](C)O)OC2=O)O[C@@H]1C,Potency,[1],inactive
CC(=O)OC1C(OC(=O)c2ccccc2)C2C(=C(C)CCC2(C)C)C23CCC(C)(C2)C(=O)CC13 (configuration not stated),Potency,[1],inactive
O=C(Nc1cccc2cccnc12)c1ccc(N2C(=O)[C@@H]3C4C=CC(C4)[C@@H]3C2=O)cc1,Potency,[1],inactive
C=C1CCC[C@]2(C)CC/C(=C(/CO)C(=O)OC)C[C@@H]12,Potency,[1],inactive
CNC(=O)c1cc(Oc2ccc(NC(=O)c3cccc(C(F)(F)F)c3)cc2)ccn1,Potency,[1],inactive
CC(=O)O[C@@H]1C[C@]2(C)[C@@]3(CCC4[C@@]5(C)CC[C@H](O[C@@H]6O[C@H](C(=O)O)[C@@H](O)[C@H](OC7OC(CO)C(O)C(O)[C@H]7O[C@@H]7O[C@@H](C)[C@H](O)[C@@H](O)[C@H]7O[C@@H]7OC[C@](O)(CO)[C@H]7O)[C@H]6OC6OC(CO)C(O)C(O)C6O)C(C)(C)C5CC[C@]42C)OC[C@@]12CCC(C)(C)CC23 (some centres not stated),"activity change, negative = inhibition",[1],-0.726% [at 12.4 µM]
C/C=C(\C)C(=O)OC1C=C(C)CC(OC(=O)c2ccc(O)cc2)C2C1(C)CCC2(O)C(C)C (configuration not stated),Potency,[1],inactive
COc1ccc(C#Cc2ccc(C(=O)N3CCC[C@@H](CO)C3)cc2)cc1,Potency,[1],inactive
C=C1CC[C@@H]2[C@](C)(CO)[C@H](O)CC[C@@]2(C)[C@@H]1/C=C/C1=CCOC1=O,Potency,[1],inactive
COc1cccc(N2CCN(C3=Nc4c(F)cccc4[C@H](CC(=O)O)N3c3cc(C(F)(F)F)ccc3OC)CC2)c1,Potency,[1],inactive
COc1ccc([C@H]2Cc3cccc(O)c3C(=O)O2)cc1OC,Potency,[1],inactive
C=C1CC[C@@H]2[C@](C)(CO)[C@H](O)CC[C@@]2(C)[C@@H]1CC(O)C1=CCOC1=O (some centres not stated),Potency,[1],inactive
CC(=O)OC(C)(C)/C=C/C(=O)[C@](C)(O)[C@H]1C(O)C[C@@]2(C)[C@@H]3CC=C4[C@@H](C=C(O[C@@H]5O[C@H](CO)[C@@H](O)[C@H](O)[C@H]5O)C(=O)C4(C)C)[C@]3(C)C(=O)C[C@]12C (some centres not stated),Potency,[1],inactive
CC(O)C(C)n1ncn(-c2ccc(N3CCN(c4ccc(OCC5COC(Cn6cncn6)(c6ccc(Cl)cc6Cl)O5)cc4)CC3)cc2)c1=O (configuration not stated),Potency,[1],inactive
CCc1ccccc1OC[C@@H](O)CN[C@H]1CCCc2ccccc21,Potency,[1],inactive
same,outcome,[2],inactive
same,Potency,[3],0.477 µM (active)
same,Potency,[4],inactive
same,Potency,[5],16.3 µM (active)
same,Potency,[6],10.3 µM (active)
CCOc1ccc(-n2c(C(C)N(Cc3cccnc3)C(=O)Cc3ccc(F)c(C(F)(F)F)c3)nc3ncccc3c2=O)cc1 (configuration not stated),Potency,[1],inactive
same,Potency,[3],23.9 µM (active)
COc1ccc2[nH]c(=O)c3c(c2c1)OC(C)(C)C=C3,Potency,[1],inactive
same,outcome,[2],inactive
same,Potency,[5],14.5 µM (active)
